Active and inactive are the calls of the source.
assay: budding yeast growth modifiers under rapamycin – strain BY4716, OD600, 96 h, primary screen (AID 1091); note: test concentration not given here; conditions: S. cerevisiae BY4716 + rapamycin, higher = more signal, called active from +8 up or from −8 down

z-score, inactive:
COc1ccc(COC(=O)NN=C2C[C@@H](O)[C@@H](O)[C@@H]3[C@@H]4C(=O)N(C[C@@H]5CCCO5)C(=O)[C@@H]4CC[C@H]23)cc1 -0.0457, CCOC(=O)[C@H](Cc1ccccc1)NC(=O)CCC1CC(OC(=O)NCCc2ccc(F)cc2)CC2(CCCC(COC(=O)NCCC(C)C)O2)O1 (some centres not stated) 0.783, COC(=O)CC=C[C@@H](C)[C@@H](C=NOC[C@@H](O)[C@H]1O[C@@H]2OC(C)(C)O[C@@H]2[C@H]1O)OC 0.303, C[C@]12CCC3c4ccc(OCC5CO5)cc4CCC3C1CC[C@@H]2O (some centres not stated) -0.494, CCOC(=O)CCN1C(=O)[C@H]2[C@H]3[C@H](O)[C@H](O)CC(=NO[C@@H]4O[C@H](CO)[C@@H](O)[C@H](O)[C@H]4O)[C@@H]3CC[C@H]2C1=O -0.933, CC(CCN1CCCCc2nc(C)c(C)cc21)=NO[C@H](C)c1cn([C@@H]2COC[C@H]2O)nn1 0.601, COc1ccc(COC(=O)NN=C2C[C@@H](O)[C@@H](O)[C@@H]3[C@@H]4C(=O)N(c5cccc(Oc6ccccc6)c5)C(=O)[C@@H]4CC[C@H]23)cc1 -0.693, CC=CC1=C(CO)[C@H](O)[C@H]2O[C@H]2[C@@H]1O -0.258, CC1(C)O[C@H]2OC([C@H](O)CON3C(=O)c4ccccc4C3=O)[C@H](O)[C@H]2O1 (some centres not stated) -0.425, CCOC(=O)NN=C1C[C@@H](O)[C@@H](O)[C@@H]2[C@@H]3C(=O)N(CC)C(=O)[C@@H]3CC[C@H]12 0.71, CC(=O)OC[C@H]1O[C@@H](ON=C(C)CCC(=O)OC[C@H]2O[C@H](C#Cc3ccccc3)C=C[C@@H]2Oc2ccc(C)cc2)[C@H](OC(C)=O)[C@@H](OC(C)=O)[C@@H]1OC(C)=O -0.211, Cc1cc2c(nc1C)CCCCN2CC(O)CN1CCCc2nc(-c3ccc(Br)cc3)ccc21 (configuration not stated) -0.051, CCOC(=O)CCN1C(=O)[C@H]2[C@H]3[C@H](O)[C@H](O)CC(=NOCC=C(C)CCC=C(C)C)[C@@H]3CC[C@H]2C1=O -0.44, CC(=O)OC[C@H]1O[C@@H](ON=C(C)CCN2CCCCc3nc(C)c(C)cc32)[C@H](OC(C)=O)[C@@H](OC(C)=O)[C@@H]1OC(C)=O -0.175, CC(=O)OC[C@H]1O[C@H](CCON=C(C)C)C=C[C@@H]1OC(C)=O 0.748, CCCNC(=O)OC[C@H]1O[C@H](CCON=C[C@@H](NS(=O)(=O)c2ccc(C)cc2)[C@H](C)C=CCC(=O)OC)C=C[C@@H]1Oc1ccc(OC)cc1 -0.148, CCCC[C@H]1CN2[C@@H](CC[C@@H](C)[C@@H]2c2ccc(Br)cc2)C(=O)O1 -0.435, CCC1=NOC(CCC2CC(OC(=O)NCc3cccc4c3OCO4)CC3(CCCC(COC(=O)NCCc4ccc(Cl)cc4)O3)O2)C1 (configuration not stated) 0.407, COc1ccc(O[C@H]2C=C[C@@H](C#Cc3ccccc3)O[C@@H]2CO)cc1 -0.731, CC(C)CON=C1[C@H]2CCn3c(=O)n(C)c(=O)n3[C@H]2[C@H](O)[C@@H]2O[C@H]12 -0.6, COC(=O)[C@@H]1CC[C@H](C)[C@@H](c2ccc(Br)cc2)N1C[C@@H](O)CN=[N+]=[N-] -0.243, COC(=O)[C@H](C)NC(=O)CCC1CC(OC(=O)NCCc2ccc(F)cc2)CC2(CCCC(COC(=O)NCc3ccccc3)O2)O1 (some centres not stated) 0.932, O=C1C[C@H](c2ccccc2)[C@H](c2ccc(Br)cc2)O1 -1.84, COc1ccc(O[C@H]2C=C[C@@H](c3ccccc3)O[C@@H]2COC(=O)CCC(C)=NOC[C@@H](O)COCc2ccco2)cc1 -0.244, O=C1[C@H]2[C@H]3[C@H](O)[C@H](O)CC(=NOCc4ccccc4)[C@@H]3CC[C@H]2C(=O)N1c1cccc(Oc2ccccc2)c1 -0.349, O=C1[C@H]2[C@H]3[C@H](O)[C@H](O)CC(=NOC[C@@H](O)COCc4ccco4)[C@@H]3CC[C@H]2C(=O)N1Cc1ccc2c(c1)OCO2 0.463, CCOC(=O)[C@H](CC(C)C)NC(=O)CCC1CC(OC(=O)NCc2ccc3c(c2)OCO3)CC2(CCCC(COC(=O)NCc3ccccc3)O2)O1 (some centres not stated) 0.0835
